The experiment concerns the target T1, CRBN, Q96SW2.
T1 chain: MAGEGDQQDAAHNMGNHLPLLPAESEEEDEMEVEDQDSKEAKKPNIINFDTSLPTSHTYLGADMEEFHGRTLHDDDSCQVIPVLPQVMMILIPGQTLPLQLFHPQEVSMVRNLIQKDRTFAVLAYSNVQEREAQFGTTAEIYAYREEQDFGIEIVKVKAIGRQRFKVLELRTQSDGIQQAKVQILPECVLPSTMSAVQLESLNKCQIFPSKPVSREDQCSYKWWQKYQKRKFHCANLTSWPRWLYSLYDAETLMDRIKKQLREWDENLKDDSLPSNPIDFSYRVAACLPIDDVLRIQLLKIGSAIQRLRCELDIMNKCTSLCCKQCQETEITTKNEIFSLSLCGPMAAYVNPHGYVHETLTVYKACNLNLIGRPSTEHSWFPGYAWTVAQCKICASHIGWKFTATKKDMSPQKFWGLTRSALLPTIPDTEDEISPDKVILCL
Description: log2 fold change of degron read counts, EGFP-low vs EGFP+ sorted cells (limma voom), compound-induced degradation; higher = more compound-induced degradation of the degron-EGFP fusion; degrons are variants of IKZF1/3 zinc finger 2; compound dose not given here. The conditions noted are these: Jurkat, 18 h.

Setting [1] is: compound: compound 19 (5-tert-butyl-thalidomide).
[2] abbreviates: compound: compound 22 (5-morpholino-thalidomide).
[3] abbreviates: compound: compound 33 (diphenyl IMiD analogue).

The full ranking holds about 8,300 sequences; the median of “log2 fold change of degron read counts, EGFP-low vs EGFP+ sorted cells (limma voom), compound-induced degradation” is about -1.1, and the highest 2% start at about 3.2. This is one part of a sample in which the highest values are shown more often than they occur.
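Also: pooled lentiviral library of zinc finger degron-EGFP fusions in mCherry-positive Jurkat cells, FACS-sorted after compound exposure, with degron abundance counted by next-generation sequencing.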

B1: 46F_47V_49E_50I_52G_53R_54P_55F_67L_, Q9UKT9 (peptide)
chain: FVCEICGRPFTQKGNLLRHIKL
Consider B1, for which the “log2 fold change of degron read counts” value runs as follows: under setting [1], -1.68; under setting [2], -0.932; under setting [3], -1.28; (compound: thalidomide) -0.0354.

B2: 46L_47C_49P_50I_52G_53F_54K_55C_67L_, Q9UKT9 (peptide)
chain: LCCPICGFKCTQKGNLLRHIKL
With B2, the “log2 fold change of degron read counts” value stood at 1.84 under setting [1], 1.91 under setting [2], 0.929 under setting [3] and 2.55 (compound: thalidomide).

B3: 46F_47H_49E_50I_52G_53A_54K_55F_67L_, Q9UKT9 (peptide)
chain: FHCEICGAKFTQKGNLLRHIKL
B3: the “log2 fold change of degron read counts” value by setting is: under setting [1], 2.99; under setting [2], 2.33; under setting [3], -0.357; (compound: thalidomide) 0.544.

B4: 46F_47Y_49E_50I_52G_53A_54K_55F_67L_, Q9UKT9 (peptide)
chain: FYCEICGAKFTQKGNLLRHIKL
As for B4, the “log2 fold change of degron read counts” value runs as follows: under setting [1], 3.9; under setting [2], 3.84; under setting [3], 1.98; (compound: thalidomide) 1.59.

B5: 46F_47L_49E_50I_52G_53A_54K_55F_67L_, Q9UKT9 (peptide)
chain: FLCEICGAKFTQKGNLLRHIKL
As to B5, the “log2 fold change of degron read counts” value under setting [1] was found to be 0.834, the “log2 fold change of degron read counts” value under setting [2] was -0.868, the “log2 fold change of degron read counts” value under setting [3] is -0.0729 and the “log2 fold change of degron read counts” value (compound: thalidomide) turned out to be 2.07.

B6: 46F_47K_49E_50I_52G_53A_54K_55F_67L_, Q9UKT9 (peptide)
chain: FKCEICGAKFTQKGNLLRHIKL
On to B6, for which the “log2 fold change of degron read counts” value under setting [1] is -1.09, the “log2 fold change of degron read counts” value under setting [2] is -3.1, the “log2 fold change of degron read counts” value under setting [3] is -3.06 and the “log2 fold change of degron read counts” value (compound: thalidomide) is -1.37.

B7: 46F_47F_49E_50I_52G_53A_54K_55F_67L_, Q9UKT9 (peptide)
chain: FFCEICGAKFTQKGNLLRHIKL
For B7, the “log2 fold change of degron read counts” value under setting [1] came to 3.78, the “log2 fold change of degron read counts” value under setting [2] worked out at 3.65, the “log2 fold change of degron read counts” value under setting [3] is 1.37 and the “log2 fold change of degron read counts” value (compound: thalidomide) was determined as 1.7.

B8: 46F_47S_49E_50I_52G_53A_54K_55F_67L_, Q9UKT9 (peptide)
chain: FSCEICGAKFTQKGNLLRHIKL
For the sequence B8, the “log2 fold change of degron read counts” value is 3.23 under setting [1], 1.96 under setting [2], -0.76 under setting [3] and 1.76 (compound: thalidomide).

B9: 46F_47N_49E_50I_52G_53A_54K_55F_67L_, Q9UKT9 (peptide)
chain: FNCEICGAKFTQKGNLLRHIKL
In the case of B9, the “log2 fold change of degron read counts” value by setting is: under setting [1], 2.53; under setting [2], 0.377; under setting [3], -1.68; (compound: thalidomide) 0.453.

B10: 46F_47D_49E_50I_52G_53A_54K_55F_67L_, Q9UKT9 (peptide)
chain: FDCEICGAKFTQKGNLLRHIKL
For the sequence B10, the “log2 fold change of degron read counts” value under setting [1] is 2.14, the “log2 fold change of degron read counts” value under setting [2] was determined as 0.278, the “log2 fold change of degron read counts” value under setting [3] was -2.01 and the “log2 fold change of degron read counts” value (compound: thalidomide) was found to be 1.01.

B11: 46F_47Q_49E_50I_52G_53A_54K_55F_67L_, Q9UKT9 (peptide)
chain: FQCEICGAKFTQKGNLLRHIKL
As to B11, the “log2 fold change of degron read counts” value under setting [1] turned out to be 0.93, the “log2 fold change of degron read counts” value under setting [2] turned out to be 2.95, the “log2 fold change of degron read counts” value under setting [3] worked out at 0.278 and the “log2 fold change of degron read counts” value (compound: thalidomide) came out at 3.46.

B12: 46F_47C_49E_50I_52G_53A_54K_55F_67L_, Q9UKT9 (peptide)
chain: FCCEICGAKFTQKGNLLRHIKL
For the sequence B12, the “log2 fold change of degron read counts” value by setting is: under setting [1], 3.35; under setting [2], 2.52; under setting [3], 0.0496; (compound: thalidomide) 2.53.

B13: 46F_47E_49E_50I_52G_53A_54K_55F_67L_, Q9UKT9 (peptide)
chain: FECEICGAKFTQKGNLLRHIKL
For B13, the “log2 fold change of degron read counts” value by setting is: under setting [1], 0.521; under setting [2], -1.41; under setting [3], -0.834; (compound: thalidomide) 2.62.

B14: 46F_47A_49N_50I_52G_53A_54C_55F_67L_, Q9UKT9 (peptide)
chain: FACNICGACFTQKGNLLRHIKL
For the sequence B14, the “log2 fold change of degron read counts” value was 2.13 under setting [1], 1.95 under setting [2], 0.735 under setting [3] and -0.49 (compound: thalidomide).

B15: 46F_47K_49E_50I_52G_53R_54R_55F_67L_, Q9UKT9 (peptide)
chain: FKCEICGRRFTQKGNLLRHIKL
Regarding B15, the “log2 fold change of degron read counts” value under setting [1] was -2.87, the “log2 fold change of degron read counts” value under setting [2] was -3.55, the “log2 fold change of degron read counts” value under setting [3] was -3 and the “log2 fold change of degron read counts” value (compound: thalidomide) was -1.89.

B16: 46F_47D_49S_50V_52G_53H_54I_55F_67L_, Q9UKT9 (peptide)
chain: FDCSVCGHIFTQKGNLLRHIKL
In the case of B16, the “log2 fold change of degron read counts” value under setting [1] is -1.69, the “log2 fold change of degron read counts” value under setting [2] is -1.84, the “log2 fold change of degron read counts” value under setting [3] was -1.76 and the “log2 fold change of degron read counts” value (compound: thalidomide) was -1.28.

B17: 46F_47M_49P_50I_52G_53A_54W_55F_67L_, Q9UKT9 (peptide)
chain: FMCPICGAWFTQKGNLLRHIKL
Consider B17, for which the “log2 fold change of degron read counts” value is, setting by setting: under setting [1], -1.26; under setting [2], -0.611; under setting [3], 1.3; (compound: thalidomide) -0.221.

B18: 46F_47D_49P_50I_52G_53A_54E_55F_67L_, Q9UKT9 (peptide)
chain: FDCPICGAEFTQKGNLLRHIKL
For the sequence B18, the “log2 fold change of degron read counts” value is, setting by setting: under setting [1], -0.0781; under setting [2], -0.933; under setting [3], 1.14; (compound: thalidomide) 0.579.

The record behind these values is the supplement of paper PMC12645437, “Orthogonal IMiD-Degron Pairs Induce Selective Protein Degradation in Cells” (ACS Chemical Biology, 2025).
